Assay results: PubChem BioAssay (NCI)
The panel holds about 83,000 compounds, 20% with a hit somewhere; the sample as a whole holds those more often.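 Cells were grown in 96-well plates and exposed to the test compound at a single concentration for 48 hours; results are reported as percent growth, with values below 10 considered active.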 Unmarked numbers belong to inactive results. Active and inactive are the calls of the source.

Each molecule was assayed on M14 melanoma (assay: NCI-60 one-dose screen, 48 h (100 = growth as untreated, 0 = no growth, -100 = all killed)). Settings: 10 µM unless noted.

Row | SMILES | growth
1 | COc1cc(-c2nc(-c3nc4cc(C(=O)c5ccccc5)ccc4[nH]3)cc3c2[nH]c2ccccc23)cc(OC)c1OC | 85.8%
2 | COc1cc(C2=NOC(c3cc(OC)c(OC)c(OC)c3)C2)ccc1OCCCCOc1cc2c(cc1OC)C(=O)N1CCC[C@H]1C=N2 (stereo partly drawn) | -43.7% (active)
3 | O=C(CCCCCCc1nc2ccc(Br)cc2[nH]1)NO | -16.1% (active)
4 | CCCCOc1ncnc2nc[nH]c12 | 106%
5 | CC(C)=CCC[C@H](C)c1ccc(C)c2c1OCN(CCO)C2 | 90.9%
6 | O=C(Nc1cccc(Cl)c1)Nc1cc(C(F)(F)F)ccc1Cl | 18.2%
7 | CCCCC(CCc1ccccn1)C(=O)c1ccccc1 (stereo not drawn) | 108%
8 | Nc1cccc(S(=O)(=O)c2cccc(N)c2)c1 | 107%
9 | O=C(Nc1ccc2ncnc(Nc3ccc(F)c(Cl)c3)c2c1)c1cccs1 | 65%
10 | O=[N+]([O-])c1ccccc1CN1CCCCC1 | 114%
11 | COc1cc2c(cc1OCCCOc1cc3c(cc1OC)C(=O)N1CCC[C@H]1C=N3)C=CC(C)(C)O2 | 111%
12 | CCCCCCCCCC1=NC(C)(C)CN1C(C)(C)CO | 113%
13 | COCCn1c(Nc2ccc(C(=O)NO)cc2)nc2ccccc21 | 51.6%
14 | O=C(CSc1ccc(Cl)cc1)Nc1ccc(-c2nc3ccccc3s2)c(Cl)c1 | 75.4%
15 | COc1cc(/C=C2\C(=O)Nc3ccc(N(C)C)cc32)cc(OC)c1OC | -3.91% (active)
16 | CC(C)(C)NC(=O)C(OC(=O)C1CCc2cc(F)ccc2O1)c1ccccc1Cl (stereo not drawn) | 94.9%
17 | CSCCC1NC(=O)C(C(C)=Nc2ccccc2)=C1O (stereo not drawn) | 103%
18 | CC1(C)C2CCC(O)(C(=O)O)C1C2 (stereo not drawn) | 105%
19 | COc1ccc(CCN2COc3c([C@@H](C)CCC=C(C)C)ccc(C)c3C2)cc1OC | 11.5%
20 | COc1ccc(C(=O)C(CN(C)C)c2ccccc2)cc1 (stereo not drawn) | -63% (active)

Row | SMILES | growth
21 | Oc1ccc(CCCCCCc2ccc(O)cc2)cc1 | 41.8%
22 | c1ccc(C2=Nc3ccccc3SC2)cc1 | 103%
23 | O=C(O)c1cn(-c2ccccc2)nc1-c1ccc(O)cc1 | 91.8%
24 | COc1cc(/C=C/C(=O)c2c(C)nc3ccccc3c2C)ccc1OCCCOc1cc2c(cc1OC)C(=O)N1CCC[C@H]1C=N2 | -45.2% (active)
25 | COc1ccc(Br)c2ccccc12 | 101%
26 | CC(=O)c1cccc(Nc2ncnc3ccc(NC(=O)c4ccco4)cc23)c1 | 87.4%
27 | CCN(CC)c1ccc(C(=N)c2ccc(N(C)C)cc2)cc1 | -44.4% (active)
28 | CCCCCCCCCCCCCCCCCC1=NC(C)(C)CN1C(C)(C)CO | -100% (active)
29 | COC(=O)c1ccc(NC(N)=NCCC(C)(C)c2ccc(C(F)(F)F)cc2)nc1 | -40% (active)
30 | CCCCCCCCCCCC1=NC(C)(C)CN1C(C)(C)CO | -84.4% (active)
31 | CO[C@@]12[C@@H]3NC3CN1C1=C(C(=O)C(N)=C(C)C1=O)[C@@H]2COC(N)=O (stereo partly drawn) | 2.4% (active)
32 | Cc1cc(NC(=O)c2ccc(N)cc2)ccc1N=Nc1ccc2cc(S(=O)(=O)O)cc(S(=O)(=O)O)c2c1 | 112%
33 | CCCCCCCCCCCCCCCC1=NCC[N+]1(CCO)CCO | 7.86% (active)
34 | CC1CN(CCCOC(=O)Nc2ccc(Cl)cc2)CCN1C(C)(C)C (stereo not drawn) | 99.7%
35 | O=c1c2sc3ccccc3c2nnn1-c1ccc(F)c(Cl)c1 | 74.7%
36 | Clc1ccccc1Nc1nnc(-c2ccncc2)s1 | 104%
37 | COc1cc2c(cc1I)-c1c(cc(OC)c(OC)c1OC)CC[C@@H]2NC(C)=O | -12.9% (active)
38 | COC(=O)c1cc(Cl)cc([N+](=O)[O-])c1O | 94.9%
39 | CCN(CC)c1ccc2nc3c4ccccc4c(=O)cc-3n(-c3ccccc3)c2c1 | -56.8% (active)

What follows are molecules tested on HCT-15 colon in the same assay as above. Settings: 10 µM unless noted.

Row | SMILES | growth
40 | COc1cc(-c2nc(-c3nc4cc(C(=O)c5ccccc5)ccc4[nH]3)cc3c2[nH]c2ccccc23)cc(OC)c1OC | 83.1%
41 | COc1cc(C2=NOC(c3cc(OC)c(OC)c(OC)c3)C2)ccc1OCCCCOc1cc2c(cc1OC)C(=O)N1CCC[C@H]1C=N2 (stereo partly drawn) | 4.27% (active)
42 | O=C(CCCCCCc1nc2ccc(Br)cc2[nH]1)NO | 35.9%
43 | CCCCOc1ncnc2nc[nH]c12 | 108%
44 | CC(C)=CCC[C@H](C)c1ccc(C)c2c1OCN(CCO)C2 | 105%
45 | O=C(Nc1cccc(Cl)c1)Nc1cc(C(F)(F)F)ccc1Cl | 9.83% (active)
46 | CCCCC(CCc1ccccn1)C(=O)c1ccccc1 (stereo not drawn) | 107%
47 | Nc1cccc(S(=O)(=O)c2cccc(N)c2)c1 | 114%
48 | O=C(Nc1ccc2ncnc(Nc3ccc(F)c(Cl)c3)c2c1)c1cccs1 | 51%
49 | O=[N+]([O-])c1ccccc1CN1CCCCC1 | 107%
50 | COc1cc2c(cc1OCCCOc1cc3c(cc1OC)C(=O)N1CCC[C@H]1C=N3)C=CC(C)(C)O2 | 89.9%
51 | CCCCCCCCCC1=NC(C)(C)CN1C(C)(C)CO | 82.2%
52 | COCCn1c(Nc2ccc(C(=O)NO)cc2)nc2ccccc21 | 74.9%
53 | O=C(CSc1ccc(Cl)cc1)Nc1ccc(-c2nc3ccccc3s2)c(Cl)c1 | 39.6%
54 | COc1cc(/C=C2\C(=O)Nc3ccc(N(C)C)cc32)cc(OC)c1OC | 17%
55 | CC(C)(C)NC(=O)C(OC(=O)C1CCc2cc(F)ccc2O1)c1ccccc1Cl (stereo not drawn) | 98.7%
56 | CSCCC1NC(=O)C(C(C)=Nc2ccccc2)=C1O (stereo not drawn) | 117%
57 | CC1(C)C2CCC(O)(C(=O)O)C1C2 (stereo not drawn) | 114%
58 | COc1ccc(CCN2COc3c([C@@H](C)CCC=C(C)C)ccc(C)c3C2)cc1OC | 29.5%
59 | COc1ccc(C(=O)C(CN(C)C)c2ccccc2)cc1 (stereo not drawn) | -49.3% (active)

Row | SMILES | growth
60 | Oc1ccc(CCCCCCc2ccc(O)cc2)cc1 | 74.5%
61 | c1ccc(C2=Nc3ccccc3SC2)cc1 | 105%
62 | O=C(O)c1cn(-c2ccccc2)nc1-c1ccc(O)cc1 | 98.4%
63 | COc1cc(/C=C/C(=O)c2c(C)nc3ccccc3c2C)ccc1OCCCOc1cc2c(cc1OC)C(=O)N1CCC[C@H]1C=N2 | -25.9% (active)
64 | COc1ccc(Br)c2ccccc12 | 110%
65 | CC(=O)c1cccc(Nc2ncnc3ccc(NC(=O)c4ccco4)cc23)c1 | 86.8%
66 | CCN(CC)c1ccc(C(=N)c2ccc(N(C)C)cc2)cc1 | 10.9%
67 | CCCCCCCCCCCCCCCCCC1=NC(C)(C)CN1C(C)(C)CO | 1.33% (active)
68 | COC(=O)c1ccc(NC(N)=NCCC(C)(C)c2ccc(C(F)(F)F)cc2)nc1 | 37.8%
69 | CCCCCCCCCCCC1=NC(C)(C)CN1C(C)(C)CO | 8.9% (active)
70 | CO[C@@]12[C@@H]3NC3CN1C1=C(C(=O)C(N)=C(C)C1=O)[C@@H]2COC(N)=O (stereo partly drawn) | 26.4%
71 | Cc1cc(NC(=O)c2ccc(N)cc2)ccc1N=Nc1ccc2cc(S(=O)(=O)O)cc(S(=O)(=O)O)c2c1 | 104%
72 | CCCCCCCCCCCCCCCC1=NCC[N+]1(CCO)CCO | 31.9%
73 | CC1CN(CCCOC(=O)Nc2ccc(Cl)cc2)CCN1C(C)(C)C (stereo not drawn) | 114%
74 | O=c1c2sc3ccccc3c2nnn1-c1ccc(F)c(Cl)c1 | 56.7%
75 | Clc1ccccc1Nc1nnc(-c2ccncc2)s1 | 112%
76 | COc1cc2c(cc1I)-c1c(cc(OC)c(OC)c1OC)CC[C@@H]2NC(C)=O | 9.35% (active)
77 | COC(=O)c1cc(Cl)cc([N+](=O)[O-])c1O | 109%
78 | CCN(CC)c1ccc2nc3c4ccccc4c(=O)cc-3n(-c3ccccc3)c2c1 | 5.16% (active)
